From PubChem BioAssay (NCATS)
Records with an inconclusive call do not appear. Calls follow the shape of the dose curve; as a rule, active = well fitted curve in either direction with a large enough effect (not every such curve was filed as active); inconclusive = small, poorly fitted or top-dose-only effect, or another doubt; inactive = flat fitted curve, though single readings scatter.

Test: AP1 Signaling Pathway (AID 357)
Details: ME-180 AP-1-bla reporter, EGF-induced, beta-lactamase ratio, 5 h; at 17.2 µM (top of the series) unless noted
Outline: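 ME-180 cells with beta-lactamase reporter under AP-1 response element, stimulated with EC50 EGF; compounds tested in titration series, 5 h at 37 °C. CCF4 substrate added 2.5 h at room temperature; 460/530 nm emission ratio gave %activity and AC50.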
% is scaled to controls: 0 for no effect and ±100 for the full control effect.

Activity change, negative = inhibition, inactive:
CCCOc1cccc(CN2CCCCC2c2cccnc2)c1 (stereo unspecified) 0.284%
CCCOc1ccc(C(C)=O)cc1CSCCC#N -12.7%
CC1(C)Cc2c(c(N3CCOCC3)nc3sc(C#N)c(N)c23)CS1 11.7%
O=c1[nH]c2sc3c(c2c(=O)n1Cc1ccccc1)CCC3 -27.5%
CCOC(=O)C(C)Sc1nc(-c2cccs2)ccc1C#N (stereo unspecified) 7.21%
CCC(CC)c1nc2cc(OC)c(OC)cc2c(=O)o1 -1.43%
Cc1ccsc1C1NC(=O)c2c(sc3c2CCCC3)N1 (stereo unspecified) -25.1%
COC(=O)c1ccc(CSc2ncnc3c2sc2nc(N4CCOCC4)c4c(c23)CCCC4)o1 20.1%
COC(=O)c1cc(Br)c(=O)n(Cc2cccnc2)c1 2.36%
COc1cc(N2C(=O)CSC23C(=O)Nc2ccccc23)cc(OC)c1OC (stereo unspecified) 14.9%
CC(=O)c1cc2c(=O)c3ccccc3oc2nc1C -1.73%
Cc1ccc(Cn2ncc3c(N4CCN(Cc5ccc(Cl)cc5)CC4)ncnc32)cc1 -8.19%
O=S(=O)(c1ccccc1)N1CCC(N2CCCCCC2)CC1 5.59%
CCOC(=O)c1c(-c2cccs2)csc1NC(=O)CCCC(=O)O -7.6%
CCn1cc(C(=O)NCCc2ccccc2)c(=O)c2cc(F)c(N3CCN(C)CC3)cc21 -9.7%
Nc1ccc2c(c1)N1CCN=C1S2 -0.461%
CCCCC(C(=O)O)C(C)CC(=O)Nc1cccc(C(=O)O)c1 (stereo unspecified) 5.92%
COc1ccccc1C1CC(c2ccc(Cl)cc2)Nc2nc(N)nn21 (stereo unspecified) 6.6%
CN1C2C=C3C(C#N)=C(N)C(C#N)(C#N)[C@@H](c4cccs4)C3C1CC2 (stereo partly specified) 17.2%
CCCCCSc1nc(N2CCOCC2)c2c(c1C#N)CC(C)(C)OC2 -13.1%
C=CCSc1nnc2n(CCc3ccccc3)c(=O)c3c4c(sc3n12)COC(C)(C)C4 -23.5%
Clc1ccc(Cl)c(-c2ccc(/C=N/c3ncn[nH]3)o2)c1 -20.5%

Test: Stat Signaling Pathway (AID 446);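 also: ME-180 cervical cancer cells given 40 pM IL-6 alongside compound; SIE-controlled beta-lactamase reporter measured as 460/530 nm FRET emission ratio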
Details: ME-180 SIE beta-lactamase reporter, IL-6 stimulated, 5 h; at 17.2 µM (top of the series) unless noted
Outline: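 ME-180 cells carrying a SIE-driven beta-lactamase reporter are stimulated with 40 pM IL-6 for 5 h at 37C in the presence of compound. The 460/530 nm FRET substrate ratio is read after 2.5 h at RT. Data are normalised to 300 pM IL-6 and to 125 nM JAK inhibitor controls.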

activity, negative = inhibition, inactive:
CCOC(=O)c1c2c(c(=S)n(-c3ccccc3)c1N)CCC2 -15.9%
CC1(C)Cc2c(sc3nc4n(c(=N)c23)CCCCC4)CO1 3.32%
COc1ccc(-c2oc3ncn4nc(COc5ccccc5)nc4c3c2-c2ccc(OC)cc2)cc1 4.11%
C/C(=N\O)c1ccc2[nH]ccc2c1 13.9%
CC(C)c1nc(NCCN2CCOCC2)c(C#N)c2c1COC(C)(C)C2 -1.06%
CC(C)OC(=O)C(C#N)c1nc2ccccc2nc1N1CCN(Cc2ccc3c(c2)OCO3)CC1 (stereo unspecified) -12.7%
CCCCOc1ccc(C(=O)OC2CC(C)N(C)CC2C)cc1 (stereo unspecified) 1.35%
Cc1ccc(N2C(=O)CC(N(O)C3CC(=O)N(c4ccc(C)cc4)C3=O)C2=O)cc1 (stereo unspecified) -25.3%
COC(=O)c1sc2nc(N3CCCCC3)c3c(c2c1N)CC(C)(C)N(C)C3 9.93%
CN1CCN(CCC(=O)N2c3ccccc3Sc3ccc(Cl)cc32)CC1 6.36%
Brc1ccc(-c2cnc3n2CCCC3)cc1 16.1%
O=C(c1ccc(F)cc1)N1CCC(N2CCCCCC2)CC1 -3.47%
C=CC[N+](C)(C)CCCNC(=O)/C=N/O 4.74%
CC1(C)C2CCC1(C)C(NC(=O)CCN1CCCCC1)C2 (stereo unspecified) 8.36%
Cc1cc(C)n(C2CCCCC2OC(=O)c2ccccc2)n1 (stereo unspecified) 3.83%
CCOc1ccc(N2C(=O)CC(N)C2=O)cc1 (stereo unspecified) -5.4%
c1ccc(C2Nc3ccccc3-c3nc4ccccc4n32)nc1 (stereo unspecified) -0.281%
CCCOc1cccc(CN2CCCCC2c2cccnc2)c1 (stereo unspecified) 0.49%
CCCOc1ccc(C(C)=O)cc1CSCCC#N 85.5%
CC1(C)Cc2c(c(N3CCOCC3)nc3sc(C#N)c(N)c23)CS1 -14.4%
O=c1[nH]c2sc3c(c2c(=O)n1Cc1ccccc1)CCC3 -5.31%
CCOC(=O)C(C)Sc1nc(-c2cccs2)ccc1C#N (stereo unspecified) -3.63%
CCC(CC)c1nc2cc(OC)c(OC)cc2c(=O)o1 -3.88%
Cc1ccsc1C1NC(=O)c2c(sc3c2CCCC3)N1 (stereo unspecified) -6.73%
COC(=O)c1ccc(CSc2ncnc3c2sc2nc(N4CCOCC4)c4c(c23)CCCC4)o1 25.6%
COC(=O)c1cc(Br)c(=O)n(Cc2cccnc2)c1 9.48%
COc1cc(N2C(=O)CSC23C(=O)Nc2ccccc23)cc(OC)c1OC (stereo unspecified) -2.69%
CC(=O)c1cc2c(=O)c3ccccc3oc2nc1C 7.33%
Cc1ccc(Cn2ncc3c(N4CCN(Cc5ccc(Cl)cc5)CC4)ncnc32)cc1 -14.5%
O=S(=O)(c1ccccc1)N1CCC(N2CCCCCC2)CC1 4.98%
CCOC(=O)c1c(-c2cccs2)csc1NC(=O)CCCC(=O)O -0.962%
CCn1cc(C(=O)NCCc2ccccc2)c(=O)c2cc(F)c(N3CCN(C)CC3)cc21 -5.45%
Nc1ccc2c(c1)N1CCN=C1S2 8.4%
CCCCC(C(=O)O)C(C)CC(=O)Nc1cccc(C(=O)O)c1 (stereo unspecified) 12.4%
COc1ccccc1C1CC(c2ccc(Cl)cc2)Nc2nc(N)nn21 (stereo unspecified) -2.9%
CN1C2C=C3C(C#N)=C(N)C(C#N)(C#N)[C@@H](c4cccs4)C3C1CC2 (stereo partly specified) 13.6%
CCCCCSc1nc(N2CCOCC2)c2c(c1C#N)CC(C)(C)OC2 9.95%
C=CCSc1nnc2n(CCc3ccccc3)c(=O)c3c4c(sc3n12)COC(C)(C)C4 -18.1%
Clc1ccc(Cl)c(-c2ccc(/C=N/c3ncn[nH]3)o2)c1 -6.04%
